A selection: hits, their analogues and other compounds. The true share with any hit is near 4.3%.
FAS-TE inh = FAS thioesterase (human) inhibition. P49327. recombinant FAS-TE, OMFH fluorogenic substrate, fluorescence endpoint. inhibition, % at 15 µM. hit rate 0.67% among 360,000;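 active = compounds whose normalised, plate-corrected inhibition of enzyme fluorescence in the single-dose primary screen is 50% or more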
Target sequence (P49327 whole entry, looked up): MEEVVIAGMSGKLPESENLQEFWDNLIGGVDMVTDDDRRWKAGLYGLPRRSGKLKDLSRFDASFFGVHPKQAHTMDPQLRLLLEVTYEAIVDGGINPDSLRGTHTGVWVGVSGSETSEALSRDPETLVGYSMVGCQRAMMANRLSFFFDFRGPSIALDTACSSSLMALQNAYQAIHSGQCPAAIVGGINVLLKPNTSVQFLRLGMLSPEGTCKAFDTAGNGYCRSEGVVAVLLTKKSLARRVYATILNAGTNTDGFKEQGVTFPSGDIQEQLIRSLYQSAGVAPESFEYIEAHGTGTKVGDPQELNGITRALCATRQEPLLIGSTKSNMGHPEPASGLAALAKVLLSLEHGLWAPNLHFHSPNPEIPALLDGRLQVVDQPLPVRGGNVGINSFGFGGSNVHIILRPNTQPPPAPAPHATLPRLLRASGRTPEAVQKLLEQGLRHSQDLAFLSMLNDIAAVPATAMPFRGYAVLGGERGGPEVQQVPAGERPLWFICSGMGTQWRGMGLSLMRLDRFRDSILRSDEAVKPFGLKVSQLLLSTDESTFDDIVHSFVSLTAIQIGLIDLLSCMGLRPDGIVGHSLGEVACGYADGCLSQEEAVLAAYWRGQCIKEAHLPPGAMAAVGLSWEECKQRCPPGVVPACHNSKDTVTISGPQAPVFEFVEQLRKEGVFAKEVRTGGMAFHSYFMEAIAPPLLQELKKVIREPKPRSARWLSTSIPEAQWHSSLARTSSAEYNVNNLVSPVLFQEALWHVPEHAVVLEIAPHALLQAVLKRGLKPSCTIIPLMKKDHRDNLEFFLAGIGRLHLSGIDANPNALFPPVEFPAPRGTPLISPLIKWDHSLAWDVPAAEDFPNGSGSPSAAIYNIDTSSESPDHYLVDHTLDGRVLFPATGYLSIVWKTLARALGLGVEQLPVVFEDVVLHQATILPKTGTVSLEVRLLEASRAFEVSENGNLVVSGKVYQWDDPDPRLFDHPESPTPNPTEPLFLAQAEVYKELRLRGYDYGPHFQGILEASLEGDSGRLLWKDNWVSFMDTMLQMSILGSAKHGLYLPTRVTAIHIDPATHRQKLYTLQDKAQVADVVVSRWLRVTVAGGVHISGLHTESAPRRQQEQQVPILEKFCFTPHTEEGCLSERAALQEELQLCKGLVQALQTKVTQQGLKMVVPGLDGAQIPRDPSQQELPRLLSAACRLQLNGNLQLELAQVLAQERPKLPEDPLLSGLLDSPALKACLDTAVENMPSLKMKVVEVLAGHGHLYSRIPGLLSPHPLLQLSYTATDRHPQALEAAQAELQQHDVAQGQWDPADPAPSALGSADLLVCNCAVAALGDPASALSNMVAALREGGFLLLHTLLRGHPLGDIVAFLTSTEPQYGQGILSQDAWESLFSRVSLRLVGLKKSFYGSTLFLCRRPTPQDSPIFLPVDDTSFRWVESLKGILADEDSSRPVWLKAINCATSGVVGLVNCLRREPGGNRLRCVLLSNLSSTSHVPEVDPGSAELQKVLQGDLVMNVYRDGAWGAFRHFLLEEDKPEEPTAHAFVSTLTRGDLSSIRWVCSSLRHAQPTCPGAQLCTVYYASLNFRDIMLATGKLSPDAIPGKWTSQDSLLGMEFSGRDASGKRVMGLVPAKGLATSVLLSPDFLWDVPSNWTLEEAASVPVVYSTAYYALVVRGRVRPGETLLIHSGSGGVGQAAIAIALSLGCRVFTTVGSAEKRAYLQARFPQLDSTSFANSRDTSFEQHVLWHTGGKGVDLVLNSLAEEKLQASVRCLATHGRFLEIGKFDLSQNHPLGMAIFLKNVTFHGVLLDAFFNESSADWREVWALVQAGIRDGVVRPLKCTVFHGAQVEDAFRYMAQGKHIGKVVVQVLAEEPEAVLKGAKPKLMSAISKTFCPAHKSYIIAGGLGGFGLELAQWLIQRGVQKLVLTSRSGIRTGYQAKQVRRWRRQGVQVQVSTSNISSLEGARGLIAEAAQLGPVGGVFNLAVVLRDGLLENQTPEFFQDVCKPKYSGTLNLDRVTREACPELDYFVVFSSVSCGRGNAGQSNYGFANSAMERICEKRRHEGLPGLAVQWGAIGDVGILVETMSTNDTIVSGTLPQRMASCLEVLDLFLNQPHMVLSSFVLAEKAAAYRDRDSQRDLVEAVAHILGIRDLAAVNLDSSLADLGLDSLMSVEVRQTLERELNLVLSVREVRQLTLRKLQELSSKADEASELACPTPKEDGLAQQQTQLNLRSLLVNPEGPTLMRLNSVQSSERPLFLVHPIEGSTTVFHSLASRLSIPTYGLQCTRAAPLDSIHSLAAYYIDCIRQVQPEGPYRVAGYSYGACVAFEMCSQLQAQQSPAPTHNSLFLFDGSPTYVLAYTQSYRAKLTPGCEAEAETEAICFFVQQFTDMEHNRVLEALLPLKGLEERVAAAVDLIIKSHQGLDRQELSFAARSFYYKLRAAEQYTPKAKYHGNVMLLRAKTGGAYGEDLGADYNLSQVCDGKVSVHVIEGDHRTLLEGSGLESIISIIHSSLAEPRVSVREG
NadD block = blocks S. aureus nicotinate mononucleotide adenylyltransferase; inhibition, % at 20 µM; AID 602399; purified NadD enzyme, colorimetric absorbance read-out; hit rate 0.78% among 360,000; in the data active = inhibition above about 26%
rCAG RNA binder = r(CAG) repeat RNA binding; hit rate 1.3% among 370,000; inhibition, % at 3 µM; TO-PRO-1 dye displacement fluorescence; AID 651821;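 active = inhibition above the plate cutoff, the mean of all test compounds on that plate plus 3 SD, cut at about 35% in these data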;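 note: higher means more dye released from RNA so lower well fluorescence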
NR3A LBD binder = modulates the human NR3A ligand-binding domain; NR3A LBD differential scanning fluorimetry, Tm shift; 0% = protein alone, 100% = glycine-bound protein; Tm shift relative to glycine control, % at 25 µM; hit rate 2.5% among 340,000;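 active = melting temperature shift of at least 10% of the positive control shift, at one fixed dose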
Large screens that a line does not name were inactive.

NC(=O)Nc1ccc(C(=O)OCC(=O)Nc2sccc2C(N)=O)cc1	NR3A LBD binder 32
Clc1nc(Nc2ccccc2)nc(Nc2ccccc2)n1	NR3A LBD binder 18
Cc1sc2ncnc(N/N=C/c3ccc(O)cc3)c2c1C	NR3A LBD binder 35
Cc1nc(-c2ccc(C(=O)Nc3cccc(Br)c3)cc2)cs1	NR3A LBD binder 32
O=C1C(Cc2ccccc2)Nc2ncnc(N3CCc4ccccc4C3)c2N1Cc1ccc(Cl)cc1 (centres undefined)	FAS-TE inh 55, NadD block 63 (no result: rCAG RNA binder)
Cc1noc(C)c1NC(=O)Nc1ccc2c(c1)C(=O)N(C)[C@H]1CC[C@H](CC(=O)NCc3ccc(Cl)cc3)O[C@@H]1CO2	none (no result: FAS-TE inh, NadD block, NR3A LBD binder)
CCn1c(SCc2ccccc2Cl)nnc1-c1ccccc1OC	none (no result: FAS-TE inh, NadD block, NR3A LBD binder)
N#C/C(=C/c1ccc(-c2ccccc2)o1)c1nc(-c2cccs2)cs1	none
O=C(Nc1cccc(-c2cn3cccnc3n2)c1)Nc1ccccc1F	NR3A LBD binder 12
CCOC(=O)COc1nc2c(c(-c3ccco3)c1C#N)CCc1ccccc1-2	none
CC(C)(C)c1cc(NCCCn2ccnc2)n2ncc(-c3ccc(Cl)cc3)c2n1	NR3A LBD binder 19.6
COc1ccc(-c2ccnc(SCC(=O)c3ccc(Cl)cc3)n2)cc1	none
Cc1ccc2c(c1)C1CS(=O)(=O)N(C3CCCC3)CN1C2 (centres undefined)	none (no result: FAS-TE inh, NadD block, NR3A LBD binder)
O=C(Nc1cccc(NC(=O)c2cc([N+](=O)[O-])ccc2Cl)n1)c1cc([N+](=O)[O-])ccc1Cl	FAS-TE inh 56.6 (no result: rCAG RNA binder)
O=C(Nc1ccccc1N1CCCC1)c1cccc(-c2cc3ccccc3oc2=O)c1	none
COC(=O)c1cccc(NC(=O)Nc2ccc(Cl)c(Cl)c2)c1	NR3A LBD binder 43
CCCCNC(=O)CC1N=C2c3ccccc3N=C(SCC(=O)Nc3ccccc3C)N2C1=O (centres undefined)	NR3A LBD binder 18
Cn1c(N/N=C/c2c[nH]c3ccccc23)nc2ccccc21	NR3A LBD binder 19
COc1cccc(-c2nc(C#N)c(N3CCN(C(=O)c4ccco4)CC3)o2)c1	NR3A LBD binder 11
COC(=O)[C@]12C[C@H](CC(=O)NCc3cccs3)C(=O)N(Cc3cccc4ccccc34)C1=C[C@H](COCc1ccccc1)O[C@@H]2C	none (no result: FAS-TE inh, NadD block, NR3A LBD binder)
Cc1ccc(C)c(NC(=O)c2cc(-c3cc(C)ccc3O)n[nH]2)c1	NR3A LBD binder 15
CCOC(=O)CC[C@@H]1CC[C@]2(CCCN(C(=O)C3CCCCC3)C2)O1	none (no result: FAS-TE inh, NadD block, NR3A LBD binder)
Nn1c(SCC(=O)NC2CCCCC2)nnc1-c1cc(-c2ccccc2)n[nH]1	none (no result: FAS-TE inh, NadD block, NR3A LBD binder)
C[C@@H]1CN([C@H](C)CO)C(=O)c2cc(NC(=O)Nc3ccc(C(F)(F)F)cc3)ccc2O[C@H]1CN(C)S(=O)(=O)c1ccccc1	NR3A LBD binder 22
COc1cccc(N2CCN(C(=O)CN3C(=O)NC(C)(c4ccc5ccccc5c4)C3=O)CC2)c1 (centres undefined)	NR3A LBD binder 19
CCOC(=O)C1(Cc2ccccc2)CCN(Cc2ccccc2[N+](=O)[O-])CC1	none (no result: FAS-TE inh, NadD block, NR3A LBD binder)
Cc1ccc2sc(N(CCCN(C)C)C(=O)c3ccc(S(=O)(=O)N4CCc5ccccc5C4)cc3)nc2c1C	NR3A LBD binder 14
COc1cc2c(cc1OC)C1=NC(=O)CN1C(SCc1ccccc1C)=N2	NR3A LBD binder 25.9
CCC(CC)c1nn2c(N)c(/C=C3\C=Nc4ccccc43)c(=O)nc2s1	NR3A LBD binder 11
Cc1ccc(OCC(=O)Nc2ccc(S(=O)(=O)N3CCOCC3)cc2)c(C)c1	NR3A LBD binder 11
CSC1=NSC2=NC(=O)/C(=C/c3coc4ccc(O)cc4c3=O)C(=N)N12	NR3A LBD binder 14.6
O=C(Nc1ccc2oc(-c3ccc4ccccc4c3)nc2c1)c1ccc2c(c1)OCCO2	NR3A LBD binder 10
CS(=O)(=O)Nc1ccc(C2=NN(C(=O)c3ccco3)C(c3ccccc3)C2)cc1 (centres undefined)	NR3A LBD binder 12
CCOC(=O)[C@]12CCCC3=C1N(CCC3)C(=O)[C@@H](CC(=O)NCc1cccc(C(F)(F)F)c1)C2	none (no result: FAS-TE inh, NadD block, NR3A LBD binder)
Cc1ccc(-c2c(NC(=O)C3CC3)nc3ncccn23)cc1	none (no result: FAS-TE inh, NadD block, NR3A LBD binder)
CCCCn1nc(NS(=O)(=O)c2cccc3nonc23)c2cc3cccc(C)c3nc21	rCAG RNA binder 74
CCOC(=O)[C@]12CCCC3=C1N(CCC3)C(=O)[C@@H](CC(=O)NCCCCc1ccccc1)C2	none (no result: FAS-TE inh, NadD block, NR3A LBD binder)
CCc1ccc(NC(=O)c2nc(S(=O)(=O)Cc3ccccc3)ncc2Cl)cc1	none (no result: NR3A LBD binder)
COc1cccc(/C=C2/SC(=S)N(CC(=O)Nc3nnc(C)s3)C2=O)c1	NadD block 39
O=C(c1ccncc1)N1CCc2ccccc2C1	none
CCN=C1NC(CCc2ccccc2)C(C(=O)OC)=C(C)N1Cc1ccc(C(F)(F)F)cc1 (centres undefined)	none (no result: FAS-TE inh, NadD block, NR3A LBD binder)
CCN1/C(=C/c2ccc3cc(C)ccc3[n+]2C)Sc2ccc3sccc3c21	NadD block 64
CCCCc1c(-c2ccccc2OC)ncn1Cc1ccccc1Cl	none (no result: FAS-TE inh, NadD block, NR3A LBD binder)
Cc1cc(NS(=O)(=O)c2ccc(NC(=O)c3ccc([N+](=O)[O-])s3)cc2)nc(C)n1	none
S=C1NC2(CCCCC2)Nc2ccccc21	NR3A LBD binder 12
Cc1cc(C)cc(NC(=O)Cn2nnc(C(=O)NCc3ccc(F)cc3)c2N)c1	NR3A LBD binder 34
COC(=O)[C@]12C[C@H](CC(=O)N3CCN(C(=O)C4CC4)CC3)C(=O)N(Cc3ccc(Cl)cc3Cl)C1=C[C@H](COCc1ccccc1)O[C@@H]2C	none (no result: FAS-TE inh, NadD block, NR3A LBD binder)
COc1ccc(C2CC(=O)C(c3ccccc3)=CN2Cc2ccccc2)cc1 (centres undefined)	none (no result: FAS-TE inh, NadD block, NR3A LBD binder)
ClCc1csc(-c2ccc(Cl)cc2)n1	NR3A LBD binder 13
O=[N+]([O-])c1ccc(-c2ccc(/C=N/O)o2)cc1	NR3A LBD binder 33
COC(=O)C12C=C3CC(C4CC4)=C3C(=O)N1Cc1[nH]c3ccccc3c1C2 (centres undefined)	none (no result: FAS-TE inh, NadD block, NR3A LBD binder)
COc1ccc(CN(C(=S)Nc2ccccc2)C2CC(=O)N(c3ccc(F)cc3)C2=O)cc1 (centres undefined)	NR3A LBD binder 32
NC(=O)c1nc[nH]c1C(=O)Nc1cccc(NC(=O)c2cccc(C(F)(F)F)c2)c1	none
COc1ccc2nc(Nc3ccc4c(c3)OCO4)sc2c1	NR3A LBD binder 16
COc1ccc(S[C@]2(C(=O)N3CCN(c4ncccn4)CC3)CC(=O)N(C(=O)CCc3ccccc3)[C@@H]2c2ccc(OC)cc2)cc1	none (no result: FAS-TE inh, NadD block, NR3A LBD binder)
O=C(Nc1ncnc2c1C(c1ccccc1)c1c(ccc3ccccc13)O2)c1ccccc1 (centres undefined)	FAS-TE inh 96
O=C(Nc1ccccc1)Nc1nc(-c2ccc(F)c(F)c2)cs1	NR3A LBD binder 27.9 (no result: rCAG RNA binder)
Cc1c(/C=N\NC(=O)c2c[nH]c3ccccc23)cnn1C	none
